target: KRT75; assay: pooled miR-30 sensor sort-seq; sequence = guide strand; conditions: shRNA
Note: reference of the scale not given here.

Sequence	sensor-assay potency score (higher = more potent)
TATTGTGCTTTGACCTCGGCGA	-0.108
TTAATAGACACATTCCAGGGAG	0.363
TTCCACAACATCCTGCATGTTC	0.126
TTGCAAGCTGGAACACTGCTTC	0.132
TTCACATGTGTAACAGACGGGT	-0.549
TTCATCTTCGTACCTGACTTTG	-1

target: KRT79; assay: as above; conditions: shRNA

Sequence	sensor-assay potency score (higher = more potent)
TTGATTTCATCCTCGTACTTGT	0.185
TTTGCCATGCAGATCCATCCGG	-0.203
TTGCCATGCAGATCCATCCGGC	-0.416
TTCTCTGCAGCAGTGTGCTTGT	-0.0157
ATTTGTGCTGAATCCACCCTTG	0.32
TTTGTGGAGTATGTTTGCCGAG	-0.673
TTGAGCACCACAAACTCGTTCT	0.422
TTGCCAGTCACAGAAATGCTGA	-0.931
TTCATCCTCGTACTTGTTCTTG	-0.726
TCGCTCTCCAGAAGCTTGCGGT	-0.966
TTAACCTTCCCTCCCATCCTAC	-1.2
TTGACCGTAGTGGTCTTCCGCA	-0.477

target: KRT85; assay: as above; conditions: shRNA

Sequence	sensor-assay potency score (higher = more potent)
TTGAAACACAGATCGAGACAAC	-0.784
AACATCGTCATACTGAGCCTTG	-0.503
TATTTTGGAGCTAAGTAGGAGT	-0.047
TTGACTATGACCGAGGTGTCTG	-0.0564
TTTATTGAAACACAGATCGAGA	-0.788
ATCTTGACTATGACCGAGGTGT	-0.378
TTCTGGTAGAACTGCCACTTGG	-1.54
TTGCTCTCGCAGCAGCGCTGGT	-1.3
TTCTTTAGAACGACAAACTCAT	0.238
TTCACTGAATAGCAAGACCTGT	-0.614
TAGAACGACAAACTCATTCTCT	0.106
TCCCTCTGTAGGAACATCCAGA	-1.53

target: KRT86; assay: as above; conditions: shRNA

Sequence	sensor-assay potency score (higher = more potent)
TTAGTTTTTCAGAAGCTCTTGA	0.521
TGACAATGTCATCGTACTGTGC	-0.56
ACGGGTGACAATGTCATCGTAC	-0.601
AATGTCATCGTACTGTGCCTTG	-0.754
TTGATCTCGGCAATGATGCAGT	-0.0305
TCCAGCTCGGCCAACTTGCAGC	-1.89
TTATTGGAAACACAGAGTGAAA	-1.53
TTTATTGGAAACACAGAGTGAA	0.556
TTGCTGTTGCTGGGGACGCTAC	-1.52
TCGTACTGTGCCTTGATCTCGG	0.0587

From the OligoGym collection
